Measurements from paper PMC7819943, “Rice protein-binding microarrays: a tool to detect cis-acting elements near promoter regions in rice”.
In all, about 39,000 sequences were measured (“fluorescence intensity (a.u.)”: median about 4,300, highest 2% from about 39,000 on). The full list was thinned out, with the highest values kept by preference.

What follows are sequences tested against T1, OsSMF1 (Oryza sativa, UniProt Q6ZLB0 1-436) (assay: protein-binding microarray (RPBM); PBS, 2% BSA, 51.3 ng/ul salmon testes DNA, 50 uM zinc acetate, 200 nM TF, 25 C, 1 h; high values mean tight binding). Details: protein: recombinant; tags: N-terminal polyhistidine and DsRed monomer fusion (pET32a); chain copies: 2; label: CyDye5-dUTP incorporated in the synthesized complementary strand; 3' TTTTT single-stranded linker to array surface; dsDNA, one strand shown.
T1 sequence: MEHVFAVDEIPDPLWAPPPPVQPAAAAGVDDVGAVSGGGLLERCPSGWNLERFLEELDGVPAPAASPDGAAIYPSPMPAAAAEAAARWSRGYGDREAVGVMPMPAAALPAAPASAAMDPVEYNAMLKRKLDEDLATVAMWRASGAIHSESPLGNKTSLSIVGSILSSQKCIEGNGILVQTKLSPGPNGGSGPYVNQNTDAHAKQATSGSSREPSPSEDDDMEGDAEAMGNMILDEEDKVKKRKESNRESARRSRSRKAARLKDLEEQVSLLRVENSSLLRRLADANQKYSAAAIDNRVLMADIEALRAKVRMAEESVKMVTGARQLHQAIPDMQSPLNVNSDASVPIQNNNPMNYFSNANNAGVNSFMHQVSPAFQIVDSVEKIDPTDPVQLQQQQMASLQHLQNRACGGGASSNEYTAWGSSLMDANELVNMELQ
Summary of the method: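 Transcription factors were made in E. coli BL21-CodonPlus as N-terminal fusions to a polyhistidine tag and DsRed, then purified on Ni–NTA. After primer extension with Cy5-dUTP and blocking with 2% BSA, a custom Agilent array was exposed for 1 h at 25 °C to 200 nM protein in PBS, 2% BSA, salmon testes DNA and 50 µM zinc acetate. Washed arrays were scanned on an Axon 4000B, and the binding signal is per-feature fluorescence intensity in arbitrary units.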

Sequence | binding signal
AAGTTTGGCTGTATTTATTCCACACCATAATTGAAAGTTTCGGAGTCACCTAGTGCAG | 3160 fluorescence intensity (a.u.)
TTGTCCGATGTGGCAGTTGAGTCAGCATGAGACCCACGTACGGAGTCACCTAGTGCAG | 14200 fluorescence intensity (a.u.)
CAGTGCCGACTGCCGAGGCAGAGAGGCAGACAAAGTGACACGGAGTCACCTAGTGCAG | 54900 fluorescence intensity (a.u.)
CTATATATGTGACGCTGACGTTCCTCATCTCCCAAGCTGCCGGAGTCACCTAGTGCAG | 7040 fluorescence intensity (a.u.)
ACCAATCGCATGACGATATTCCCGCTCCCACAATCGCGTTCGGAGTCACCTAGTGCAG | 3550 fluorescence intensity (a.u.)
AAAAGCAAAAGCAAAAGAAACACGTCCTTATTCCTCTCTCCGGAGTCACCTAGTGCAG | 3910 fluorescence intensity (a.u.)
TTGCATCAGGCCCTCTTCAATGATTTAAACAAACAATGGACGGAGTCACCTAGTGCAG | 52300 fluorescence intensity (a.u.)
AAGAAAATCTCCTGTCTCAGTCTCCTCCGCTCCTTGCGCCCGGAGTCACCTAGTGCAG | 54400 fluorescence intensity (a.u.)
ATCCTCAACTCAATCCCGACGAAATCCCCTTCGATTTGAGCGGAGTCACCTAGTGCAG | 3290 fluorescence intensity (a.u.)
ACCACCACCACCACCATCGCACTCCCAACTCCCAAGCCGCCGGAGTCACCTAGTGCAG | 3760 fluorescence intensity (a.u.)
TTTGAGCGCCGCTCGACTATGTCATGAAGCAACGTGGCACCGGAGTCACCTAGTGCAG | 7750 fluorescence intensity (a.u.)
AGCGGTTTCGCTGACGTGGCGGTTAGGTGGCATTTGAATTCGGAGTCACCTAGTGCAG | 23800 fluorescence intensity (a.u.)
GGTCGACCCACCGTCTGCCACGTCAGCTTGCTGCCCACCACGGAGTCACCTAGTGCAG | 48400 fluorescence intensity (a.u.)
GGAGGAAAATGGCCCTGATCAGCATCAGGGCAAGTACTATCGGAGTCACCTAGTGCAG | 3200 fluorescence intensity (a.u.)
CTATCCGTCCAAATTAGGCTATCTCTAAAGATTAACTAACCGGAGTCACCTAGTGCAG | 41000 fluorescence intensity (a.u.)
TCACCACCTCACTCCACTAACCAGAGAGAGAACGCAGCTACGGAGTCACCTAGTGCAG | 21000 fluorescence intensity (a.u.)
TATAAATTTGGACACATATATGAAACACATATATTGATCCCGGAGTCACCTAGTGCAG | 30400 fluorescence intensity (a.u.)
GAGAGAAGATAGTAGTGGTAGTAGTAGCTGAGCTGTGTCACGGAGTCACCTAGTGCAG | 3360 fluorescence intensity (a.u.)
ACAAGTACTACACGCGAATGTATTTCAATAGAAATTTATCCGGAGTCACCTAGTGCAG | 35600 fluorescence intensity (a.u.)
CGCCGCCACAACCGCGCGCCGTCACCGCCGCGTGCCGTCACGGAGTCACCTAGTGCAG | 5070 fluorescence intensity (a.u.)
GGTTGAATCAAATTGTTCCTCTGTTACACTTACACATCATCGGAGTCACCTAGTGCAG | 3250 fluorescence intensity (a.u.)
AAGGGCAGCTCAGTCATGGCTGCCACGAGGACAGATGTGGCGGAGTCACCTAGTGCAG | 4760 fluorescence intensity (a.u.)
TTGGGAGGGAGAGTGGTAAAGGGTGCTGGGGCTTTGGCTGCGGAGTCACCTAGTGCAG | 4250 fluorescence intensity (a.u.)
CGCGTCCGCAGTGTCCCACTCCCGCCACTCCTTCCACCCCCGGAGTCACCTAGTGCAG | 3780 fluorescence intensity (a.u.)
GGTCGATGATGATGATGACGACGACGAGAGGAGGAGAGATCGGAGTCACCTAGTGCAG | 3820 fluorescence intensity (a.u.)
GACAGTAGCAGCAGTGGACACGTCGATTTCGCAATTCGTGCGGAGTCACCTAGTGCAG | 5760 fluorescence intensity (a.u.)
TACTTATGTAAAAGGATTGATTTAAGAGAATGGTCCAAACCGGAGTCACCTAGTGCAG | 44100 fluorescence intensity (a.u.)

Sequence | binding signal
GCCACGTGGGATGAAGCCTAAGTCAACATCGCCACGTCAGCGGAGTCACCTAGTGCAG | 43200 fluorescence intensity (a.u.)
ACGGCTTCCTTACGTGGCACACGTAAGCCGTTGCTTGCTTCGGAGTCACCTAGTGCAG | 35100 fluorescence intensity (a.u.)
AATTACCACCCTAACTCAATTAGAAGCGGTTTTCAGCCTACGGAGTCACCTAGTGCAG | 52400 fluorescence intensity (a.u.)
AGCTGTGTTGCTAATTGTGGCATTGTGATGTGATGATCCCCGGAGTCACCTAGTGCAG | 3160 fluorescence intensity (a.u.)
CGGTCGGTCCATCGCCCTCCGTCCCCATCCCCACCGTCACCGGAGTCACCTAGTGCAG | 41900 fluorescence intensity (a.u.)
TGAGCCCATTCTATCTTGTACCAATTTGTGGGATATGGCCCGGAGTCACCTAGTGCAG | 41000 fluorescence intensity (a.u.)
CCCCACTGATGATGATGATGACTCGATTCTATTCCACCGCCGGAGTCACCTAGTGCAG | 5550 fluorescence intensity (a.u.)
CGCATTGAGCCATTTACACTACACACACAGCCCCAGATTCCGGAGTCACCTAGTGCAG | 3420 fluorescence intensity (a.u.)
CCAGGTCCCAGCCAGGGGTTTATTAGCTGATTCAAGACGTCGGAGTCACCTAGTGCAG | 14900 fluorescence intensity (a.u.)
CACCTGCAGCTGCCACGTCAGAGCCACGTCGGATTCCAACCGGAGTCACCTAGTGCAG | 40800 fluorescence intensity (a.u.)
AGGAAAGGTTAATTACGTACGTACACGGGAAGGAGTAACCCGGAGTCACCTAGTGCAG | 3340 fluorescence intensity (a.u.)
ATCGTGTGACGACGTCTCGTCTCGTCTCCCTCTCCCGACCCGGAGTCACCTAGTGCAG | 3260 fluorescence intensity (a.u.)
CGATGAGCACCGCAGCGATTGACATATTGCAATATCGTTCCGGAGTCACCTAGTGCAG | 3550 fluorescence intensity (a.u.)
GTGTGCTCTTGCATACATACTTGGGCTTATCTAGCTGCGTCGGAGTCACCTAGTGCAG | 5510 fluorescence intensity (a.u.)
ATGGTTAGCATTAATCACTAATCACGTCATCATTAGTGCTCGGAGTCACCTAGTGCAG | 4040 fluorescence intensity (a.u.)
CCATCTTCATCTCCATATCTTCTCCTCCTCGCGTCGGCAGCGGAGTCACCTAGTGCAG | 3270 fluorescence intensity (a.u.)
CGCGATCCTGACAGTATATTCTATCTTTGACACAGTCTGACGGAGTCACCTAGTGCAG | 3320 fluorescence intensity (a.u.)
AGTTGATAGGAGTAGCTTGAAGAAGCAGAGACAGCTAGATCGGAGTCACCTAGTGCAG | 37600 fluorescence intensity (a.u.)
TCCAATCCTGCGTGGAGTAATTTATTTCAAGCGCAACAGGCGGAGTCACCTAGTGCAG | 3630 fluorescence intensity (a.u.)
AGGACGAGACCCCATCCAACCACCCCAGCCACGTCAGCAACGGAGTCACCTAGTGCAG | 34000 fluorescence intensity (a.u.)
CGGACTGAGCTGCCTCGCCCGCCTCCGAGCAGTTGGGGAACGGAGTCACCTAGTGCAG | 40900 fluorescence intensity (a.u.)
ACTCGCCTGGAAACCGTGAGATGAATTTATTAAGCCTAATCGGAGTCACCTAGTGCAG | 3930 fluorescence intensity (a.u.)
GAAAATAAGGGAGTTTTCTGCAAAATTTGATGAATGGAAGCGGAGTCACCTAGTGCAG | 3230 fluorescence intensity (a.u.)
AAAAGTAATTTATAAATAAAATTTCTATATACGTGTTCTTCGGAGTCACCTAGTGCAG | 3220 fluorescence intensity (a.u.)
CTTGTTTGATCAAACCGATGCGACGCAGAGAGAGAGAGGTCGGAGTCACCTAGTGCAG | 39400 fluorescence intensity (a.u.)
CCGAATCCGGCCACCCCGCCGCCTCCACGCGCATCACCGCCGGAGTCACCTAGTGCAG | 3220 fluorescence intensity (a.u.)
TAAATTTTAATTTTCTGATTGGTATGCCACGTTAGTGAAACGGAGTCACCTAGTGCAG | 3420 fluorescence intensity (a.u.)
